# Tgondii IFNg – blocks Toxoplasma gondii growth in the presence of IFN-gamma; Toxoplasma gondii growth in IFN-gamma-treated host cells; hits give low values; activity change, negative = inhibition, % (test concentration not listed); 69,000 compounds, 3.8% hits; in the data active means activity change below about -70%, passing the limit was not always enough;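 further: host cells are HeLa cells infected with Toxoplasma gondii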
# Numbers stand for hits; . = inactive; ! = not confirmed by another sample. The entries come from a sample that favours hits as a whole.
SMILES,Tgondii IFNg
Cc1cccc(NC(=O)N2CCC(c3nc(C(=O)N4CCCC4)c(C)o3)CC2)c1C,.
Cn1c2ccccc2c2c3c(c4c5ccccc5n(CCC#N)c4c21)CNC3=O,.
CCn1cc2c(n1)C(COCC1CC1)CN(Cc1ccc(OC)cc1)C2 (stereo not given),.
CO[C@@H]1CN(C)C(=O)c2ccc(NC(=O)C3CCOCC3)cc2OC[C@@H](C)N(Cc2ccc(F)cc2)C[C@H]1C,.
Cc1c(C(=O)Oc2ccc(Cl)cc2)sc2nc(-c3ccc(Cl)cc3)nn12,.
CCOc1ccc(N(Cc2nc(-c3ccccc3)oc2C)S(=O)(=O)c2cccs2)cc1,.
Cc1ccc(C(=O)N2CCOCC2)cc1,.
Cn1ncc2c(N3CCCC3)ncnc21,.
COc1ccc(C(=O)CC(=O)O)c2c1C=CC(C)(C)O2,.
CN(CC(=O)c1ccc(O)cc1)C(=O)c1cccc(N2CCOCC2)c1,.
CCN(CC)c1nc2nonc2nc1Nc1cccc(Br)c1,-112
c1csc(-c2nnc3n2C2(CCCC2)Cc2ccccc2-3)c1,-97
COc1cc(NC(=O)c2ccc(Cl)cc2Cl)ccc1-c1cc2ccccc2oc1=O,-85
Fc1ccc2c(c1)/C(=N\Nc1cc(C(F)(F)F)ccc1Cl)CCO2,.
CSc1sc(NC(=O)Nc2cccc(C(F)(F)F)c2)cc1C#N,.
Cc1ccc(C(=O)c2ccccc2C(=O)N2CCC(CN)C2)cc1 (stereo not given),.
COCCN1C(=O)CCc2cc(NC(C)=O)ccc21,.
Cc1ccc(C2c3[nH]c4ccccc4c3CCN2C(=O)c2cccc(F)c2)cc1 (stereo not given),-128.6
Cc1ccc2c(c1)c(CNS(=O)(=O)NCc1ccccc1)nn2C,.
CC(O)c1ccc(-c2cccc(CN3CCOCC3)c2)cc1 (stereo not given),.
Cc1cccc(C)c1NC(=O)c1ccccc1C(=O)O,.
Cc1nc2n(c(=O)c1CCN1CCC(c3noc4cc(F)ccc34)CC1)CCCC2O (stereo not given),.
COCCC(=O)N1C2CCC(C2)[C@@H]1COc1ccc(F)cc1 (stereo not given in full),.
Cc1oc(-c2ccccc2)nc1CN1C(=O)CSc2ccc(S(=O)(=O)N3CCOCC3)cc21,.
CO[C@@H]1CN(C)C(=O)c2cc(NC(=O)c3ccc(Oc4ccccc4)cc3)ccc2OC[C@H](C)NC[C@@H]1C,-97
SMILES,Tgondii IFNg
Cc1ccc(C2(O)CCN(C(=O)CNC(=O)c3nc4ncccn4n3)C2)cc1 (stereo not given),.
Cc1cc(C(=O)Nc2ccc(N3CCOCC3)cc2)nn1C,.
COc1ccc(S(=O)(=O)Nc2ccc3c(c2)OC[C@H](C)NC[C@H](C)[C@H](OC)CN(C)C3=O)cc1,.
CC(C)c1ccc(C(=O)N2CCOC(Cc3ccccc3Cl)C2)c(=O)n1C (stereo not given),.
Cc1ccc(CN2CCN(c3ncnc4ccccc34)CC2)o1,.
C[C@H](CO)N1C[C@H](C)[C@@H](CN(C)Cc2ccc(Oc3ccccc3)cc2)Oc2c(NC(=O)CCC(F)(F)F)cccc2C1=O,.
O=C(CCC(=O)c1cccs1)c1cccs1,.
CCO[C@H]1COC[C@@H]1Nc1ncc(C)c(N(C)C)n1,.
Cc1ccc(S(=O)(=O)NC(=O)Nc2cn(-c3ccccc3)nc2-c2ccccc2)cc1,.
O=c1[nH]nc2c(-c3ccccc3)c(-c3ccccc3)c(-c3ccccc3)nn12,-106
COc1ccc(CNc2ccc(Br)cc2)c(OC)c1OC,.
O=C(C[C@H]1CC[C@H]2[C@@H](COC[C@@H](O)CN2S(=O)(=O)c2cccc(Cl)c2)O1)N1CCOCC1,.
O=C(NCc1ccc2c(c1)CCCO2)c1ccc(Oc2ncccn2)cc1,.
O=Cc1ccc(N2CCCCC2)cc1,.
Cc1c(F)cccc1NC(=O)CNC(CC(C)C)c1ncnn1C (stereo not given),.
CC(C)OC(=O)OCOP(=O)(CO[C@H](C)Cn1cnc2c(N)ncnc21)OCOC(=O)OC(C)C,-78
O=C(C1CCOCC1)N1CCN(CC2CC2)c2ncccc2C1,.
Nc1ncnc2c1ncn2C1OC(COP(=O)(O)O)C(O)C1O (stereo not drawn) (tested in a mixture with another compound),.
O=C(c1ccc(C2CCCO2)s1)N1CCc2nc[nH]c2C1 (stereo not given),.
COc1ccc(-c2cn3cc(C)ccc3n2)cc1,.
c1ccc2oc(N3CCN(Cc4nc(-c5ccc6c(c5)OCO6)no4)CC3)nc2c1,.
C(=C\c1cccc(-n2cnnc2)c1)/c1ccccc1,.
NCC(=O)Nc1ccc(-n2nc(C(F)(F)F)cc2-c2ccc3c(ccc4ccccc43)c2)cc1,-87
CC(CCCC(C)(C)O)CCN1CCC2(CC1)C(=O)NCCCN2C (stereo not given),.
CN1CCN(CCC(=O)N2CCN(c3nsc4ccccc34)CC2)CC1,.
SMILES,Tgondii IFNg
Cc1nn(S(=O)(=O)c2ccc(Cl)cc2)c(C)c1Sc1ncccn1,.
CC(C)(C)c1ccc2cc(C#N)c(C#N)cc2c1,-80
Clc1ccc(-c2nnc(-c3nc(NCc4ccccc4)c4ccccc4n3)o2)cc1,.
CCOc1cc2ncc(C#N)c(Nc3ccc(F)c(Cl)c3)c2cc1NC(=O)/C=C/CN(C)C,-77
C[C@@H]1CCCCO[C@H](CN(C)S(=O)(=O)c2ccccc2)[C@@H](C)CN([C@H](C)CO)C(=O)c2cc(NC(=O)Nc3ccc4c(c3)OCO4)ccc2O1,.
Cc1nc(N2CCOC(C(F)(F)F)C2)c2ccsc2n1 (stereo not given),.
COc1ccc(-c2c(C)c3ccccc3[nH]c2=O)cn1,.
CC1(C)NC(C(=O)O)Cc2c1[nH]c1ccccc21 (stereo not given),.
CCc1sc(N2[C@@H](C#N)[C@@H](c3ccccc3-c3cccc(F)c3)[C@@H]2CO)nc1C,.
C=CC(=O)Nc1cc(Nc2nccc(-c3cn(C)c4ccccc34)n2)c(OC)cc1N(C)CCN(C)C,-74
CC1CCN(S(=O)(=O)c2ccc3c(ccc(=O)n3CC(=O)NC3CCCC3)c2)CC1,.
Fc1ccc(-c2noc(-c3ccc4c(c3)OCO4)n2)cc1,.
OC(c1ccccc1)(c1ccccc1)C1CCN(C(=S)Nc2ccc(Cl)cc2)CC1,.
CN(C)C(=O)C[C@@H]1CC[C@@H]2[C@H](COC[C@@H](O)CN2C(=O)C2CCOCC2)O1,.
C=C1CC[C@H](O)C/C1=C/C=C1\CCC[C@]2(C)[C@@H]([C@H](C)CCCC(C)C)CC[C@@H]12,-75
C[C@]12CCC3c4ccc(O)cc4CCC3C1CC[C@@H]2OC(=O)CCC1CCCC1 (stereo not given in full),-72!
Cc1cc(OCC(=O)Nc2ccc(C(=O)OCC(C)C)cc2)cc(C)c1Cl,.
COc1ccc(S(=O)(=O)NCCc2csc(-c3ccc(Cl)cc3)n2)cc1C,.
CCc1nc(OCC(=O)Nc2ccc(Cl)c(C(F)(F)F)c2)c2ccccc2n1,.
N#CC1CCN(CCS(=O)(=O)c2ccc(Cl)cc2)CC1,.

# High-throughput results: PubChem BioAssay, Broad Institute
